9 compounds from PubChem BioAssay (Tox21) can be followed below.

The target in assay [1] is Thyrotropin-releasing hormone receptor (Homo sapiens) (UniProt P34981). As to the kind of experiment: qHTS assay to identify small molecule agonists of the thyrotropin-releasing hormone receptor (TRHR) signaling pathway (AID 1346891; calls by dose curve;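 further: HEK293 cells expressing TRHR with calcium dye readout; series mostly up to about 58 µM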). Summed up:
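In 1536-format, 1500 TRHR-Hek293 cells per well grew 18 h, took up calcium dye for 2 h at 37 °C, received compound, and were read kinetically; 15-point titrations, triplicates.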
(In general: In qHTS, concentration-response curves come from the screen itself.)

The nature of assay [2]: Human pregnane X receptor (PXR) small molecule agonists, qHTS cell viability counter screen (AID 1346977). Further: nearly all actives have a fitted effect of over 50% in size. In outline:
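Readout is CellTiter-Fluor fluorescence from PXR-Luc HepG2 cells. Plated cells rested 5hr, then were treated with compounds for 24hr at 37C and 5% CO2, with reagent present during the last hour.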

Assay [3] is described as follows: Caspase-3/7 induction in HepG2 cells by small molecules, qHTS assay (AID 1346978). Further: nearly all actives have a fitted effect of over 15% in size. In outline: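 Caspase-3/7 induction was measured by Caspase-Glo 3/7 luminescence (30 min, room temperature) after a 17 hr compound exposure of wild-type HepG2 cells seeded at 2,000 per well and pre-incubated 5 hr.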
Assay [4] can be described thus: Caspase-3/7 induction in CHO-K1 cells by small molecules, qHTS cell viability counter screen (AID 1346979). Further: nearly all actives have a fitted effect of over 35% in size. In outline: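 To flag cytotoxic compounds, treated CHO-K1 wild-type cells were given CellTiter-Fluor at 16hr and read fluorescently after 1hr at 37C; the caspase-3/7 luminescence was measured in these same wells.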
Assay [5] is described as follows: Caspase-3/7 induction in CHO-K1 cells by small molecules, qHTS assay (AID 1346980). Further: nearly all actives have a fitted effect of over 15% in size. In outline: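 Luminescent Caspase-Glo 3/7 read (30min, room temperature) quantified apoptosis induction. Cells were wild-type CHO-K1, treated with compound for 17hr at 37 C and 5% CO2.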
A short description of assay [6]: Caspase-3/7 induction in HepG2 cells by small molecules, qHTS cell viability counter screen (AID 1346981). Further: series mostly up to about 92 µM; nearly all actives have a fitted effect of over 30% in size. In outline:
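Wild-type HepG2 cells, 2,000/well, settled 5 hr at 37 C, 5% CO2 before compound addition. Viability read by CellTiter-Fluor fluorescence, reagent added after 16 hr compound exposure, then 1 hr at 37C, in the same wells as the caspase read.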

The target of assay [7] is Nuclear receptor subfamily 1 group I member 2 (Homo sapiens) (UniProt O75469). As to the kind of experiment: Human pregnane X receptor (PXR) small molecule agonists, qHTS assay (AID 1346982). Further: nearly all actives have a fitted effect of over 35% in size. Further: potency means the concentration at half of the fitted maximal effect. Summed up:
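PXR-Luc HepG2 reporter cells (CYP3A4-driven luciferase) in 5% charcoal-stripped FBS medium, plated 5 h before compound addition, then treated 24 h at 37C. Luciferase read by ONE-Glo luminescence after 30 min at room temperature.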

Assay [8] has as its target Cytochrome P450 2D6 (Homo sapiens) (UniProt P10635). As to the kind of experiment: Cytochrome P450 Family 2 Subfamily D Member 6 (CYP2D6) small molecule antagonists: luciferase reporter qHTS assay (AID 1671196). Further: nearly all actives have a fitted effect of over 50% in size. Further: potency means the concentration at half of the fitted maximal effect. Summed up: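 Cell-free P450-Glo system: CYP2D6 with proluciferin substrate was pre-incubated with compound for 10 min, then reacted with NADPH regeneration for 1 h at room temperature. Luciferin product was detected after 20 min, and data were reported as relative luminescence units.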

The target of assay [9] is Cytochrome P450 2C19 (Homo sapiens) (UniProt P33261). Briefly: Cytochrome P450 Family 2 Subfamily C Member 19 (CYP2C19) small molecule antagonists: luciferase reporter qHTS assay (AID 1671197). Further: nearly all actives have a fitted effect of over 65% in size. Further: potency means the concentration at half of the fitted maximal effect. Summed up:
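Inhibition of CYP2C19 was scored from loss of luminescence in a P450-Glo proluciferin substrate assay, NADPH-started and run 1 h at 37C, with ketoconazole as positive control.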
On the technique in general: In a reporter assay the amount or activity of a reporter protein is the signal.

For assay [10], the target named is Cytochrome P450 2C9 (Homo sapiens) (UniProt P11712). As to the kind of experiment: Cytochrome P450 Family 2 Subfamily C Member 9 (CYP2C9) small molecule antagonists: luciferase reporter qHTS assay (AID 1671198). Further: nearly all actives have a fitted effect of over 50% in size. Further: potency means the concentration at half of the fitted maximal effect. Summed up:
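Enzyme-substrate mix preincubated with compound 10 min at room temperature; reaction started with NADPH regeneration solution, 1 h 37C. Luminescent luciferin product read after 20 min detection reagent.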

Assay [11] has as its target Cytochrome P450 1A2 (Homo sapiens) (UniProt P05177). As to the kind of experiment: Cytochrome P450 Family 1 Subfamily A Member 2 (CYP1A2) small molecule antagonists: luciferase reporter qHTS assay (AID 1671199). Further: nearly all actives have a fitted effect of over 50% in size. Further: potency means the concentration at half of the fitted maximal effect. Summed up: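 P450-Glo CYP1A2 enzyme–proluciferin substrate mix with compound 10 min at room temperature, then NADPH regeneration 1 h at room temperature. Luciferin detection reagent added, luminescence read after 20 min; furafylline positive control.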

In assay [12] the target is Nuclear receptor subfamily 1 group I member 2 (Rattus norvegicus) (UniProt Q9R1A7). Briefly: Rat pregnane X receptor (rPXR) activation by small molecules, qHTS assay (AID 1346983). Further: nearly all actives have a fitted effect of over 20% in size. Conditions: rPXR luciferase reporter cells, One-Glo luminescence, 24 h; max activation: hits give high values. Summed up: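 Luminescent readout (One-Glo luciferase, 30 min room temperature) followed 24 hr compound treatment at 37 C of rPXR cells plated 2,000 per well and preincubated 5hr; qHTS format with compounds delivered in DMSO.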

Assay [13] addresses Nuclear receptor subfamily 1 group I member 2 (Homo sapiens) (UniProt O75469). Briefly: CYP3A4 induction through human pregnane X receptor (PXR) by small molecules, qHTS assay (AID 1346984). Further: nearly all actives have a fitted effect of over 40% in size. Summed up: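 DPX-2 HepG2 cells carrying a PXR response element and CYP3A4-promoter luciferase construct, treated with compounds 24 hr at 37C. Then P450-Glo CYP3A4 Luciferin-IPA substrate (3uM final) for 3 hr at 37C, One-Glo added, luminescence read.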

Assay [14] shares this target. Briefly: Human pregnane X receptor (PXR) activation by small molecules, qHTS assay (AID 1346985). Further: nearly all actives have a fitted effect of over 40% in size. Summed up: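 DPX-2 cells (HepG2 co-transfected with a PXR response element and a CYP3A4-promoter luciferase construct) were seeded at 2,000 per well, rested 5 hr at 37C, then exposed to DMSO-dissolved compounds for 24 hr. Activation was read as luciferase luminescence.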

In assay [15] the target is Voltage-gated inwardly rectifying potassium channel KCNH2 (Homo sapiens) (UniProt Q12809). Briefly: Human Ether-a-go-go-Related Gene (hERG) channel small molecule antagonists: fluorescence cell-based qHTS assay (AID 1671200). Summed up:
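Measured: Tl+ flux via fluorescence (480/540 nm) in hERG-expressing U2OS cells after 1 h dye loading at room temperature.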

Assay [16] concerns the target Cytochrome P450 3A4 (Homo sapiens) (UniProt P08684). Briefly: Cytochrome P450 Family 3 Subfamily A Member 4 (CYP3A4) small molecule antagonists: luciferase reporter qHTS assay (AID 1671201). Further: nearly all actives have a fitted effect of over 50% in size. Further: potency means the concentration at half of the fitted maximal effect. Summed up:
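Setup: enzyme-substrate mix, compound pin transfer, 10 min RT. Reaction: NADPH regeneration solution, 1 h RT. Readout: detection reagent stops turnover, luminescence measured after 20 min, expressed in relative luminescence units.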

A number with no mark means an inactive call. Inconclusive results are not listed. Calls of active or inactive are those of the source. Unless noted, the call rests on the fitted dose curve; in most records, active means well fitted curve in the direction sought with a large enough effect in the repeat runs; inconclusive means weak or mixed curves; inactive means no such curve, though single readings can be large; an effect the other way counts as inactive or inconclusive.
On the % scale 0 is the no-effect control and ±100 the full control effect.

Chain of Voltage-gated inwardly rectifying potassium channel KCNH2 (Homo sapiens) (Q12809 whole entry, looked up): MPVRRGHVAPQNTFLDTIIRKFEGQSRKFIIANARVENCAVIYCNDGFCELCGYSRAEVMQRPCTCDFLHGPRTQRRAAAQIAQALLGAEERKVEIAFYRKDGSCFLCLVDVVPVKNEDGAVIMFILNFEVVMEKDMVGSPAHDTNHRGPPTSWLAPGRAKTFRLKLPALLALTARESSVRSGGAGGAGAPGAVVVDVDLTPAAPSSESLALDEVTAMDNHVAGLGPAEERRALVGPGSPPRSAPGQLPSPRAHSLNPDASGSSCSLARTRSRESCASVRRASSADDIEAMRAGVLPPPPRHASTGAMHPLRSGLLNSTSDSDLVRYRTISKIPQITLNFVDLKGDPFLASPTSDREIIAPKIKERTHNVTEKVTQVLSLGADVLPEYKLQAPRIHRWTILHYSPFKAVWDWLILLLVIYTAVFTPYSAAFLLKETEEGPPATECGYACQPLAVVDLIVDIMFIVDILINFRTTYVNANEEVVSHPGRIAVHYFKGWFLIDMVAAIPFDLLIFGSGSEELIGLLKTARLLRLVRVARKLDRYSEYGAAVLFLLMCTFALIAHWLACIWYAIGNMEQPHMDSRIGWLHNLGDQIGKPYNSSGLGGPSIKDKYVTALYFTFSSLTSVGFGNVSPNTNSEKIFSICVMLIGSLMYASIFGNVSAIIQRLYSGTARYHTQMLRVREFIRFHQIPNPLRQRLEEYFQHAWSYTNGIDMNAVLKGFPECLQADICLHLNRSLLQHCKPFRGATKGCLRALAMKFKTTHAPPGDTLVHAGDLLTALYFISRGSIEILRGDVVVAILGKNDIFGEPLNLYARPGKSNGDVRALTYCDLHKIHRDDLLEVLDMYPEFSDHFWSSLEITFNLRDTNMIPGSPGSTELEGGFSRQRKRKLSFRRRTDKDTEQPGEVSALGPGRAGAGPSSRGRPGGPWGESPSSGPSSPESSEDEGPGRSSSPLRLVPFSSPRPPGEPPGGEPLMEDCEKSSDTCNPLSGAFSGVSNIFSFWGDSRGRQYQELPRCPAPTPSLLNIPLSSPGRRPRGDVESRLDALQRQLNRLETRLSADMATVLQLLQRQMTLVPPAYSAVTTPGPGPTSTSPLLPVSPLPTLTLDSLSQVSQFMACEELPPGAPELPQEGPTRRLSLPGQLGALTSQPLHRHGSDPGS
Chain of Nuclear receptor subfamily 1 group I member 2 (Homo sapiens) (O75469 whole entry, looked up): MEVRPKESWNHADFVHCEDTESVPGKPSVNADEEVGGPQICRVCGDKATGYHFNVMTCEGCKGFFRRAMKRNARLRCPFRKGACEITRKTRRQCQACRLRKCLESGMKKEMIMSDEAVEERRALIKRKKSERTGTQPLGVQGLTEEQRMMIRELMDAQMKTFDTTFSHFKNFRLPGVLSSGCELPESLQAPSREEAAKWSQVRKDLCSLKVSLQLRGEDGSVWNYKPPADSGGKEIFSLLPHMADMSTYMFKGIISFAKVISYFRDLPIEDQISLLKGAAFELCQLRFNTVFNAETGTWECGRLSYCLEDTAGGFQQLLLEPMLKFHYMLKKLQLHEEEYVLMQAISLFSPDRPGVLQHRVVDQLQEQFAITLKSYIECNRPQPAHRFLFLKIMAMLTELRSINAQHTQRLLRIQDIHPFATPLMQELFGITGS
Chain of Cytochrome P450 1A2 (Homo sapiens) (P05177 whole entry, looked up): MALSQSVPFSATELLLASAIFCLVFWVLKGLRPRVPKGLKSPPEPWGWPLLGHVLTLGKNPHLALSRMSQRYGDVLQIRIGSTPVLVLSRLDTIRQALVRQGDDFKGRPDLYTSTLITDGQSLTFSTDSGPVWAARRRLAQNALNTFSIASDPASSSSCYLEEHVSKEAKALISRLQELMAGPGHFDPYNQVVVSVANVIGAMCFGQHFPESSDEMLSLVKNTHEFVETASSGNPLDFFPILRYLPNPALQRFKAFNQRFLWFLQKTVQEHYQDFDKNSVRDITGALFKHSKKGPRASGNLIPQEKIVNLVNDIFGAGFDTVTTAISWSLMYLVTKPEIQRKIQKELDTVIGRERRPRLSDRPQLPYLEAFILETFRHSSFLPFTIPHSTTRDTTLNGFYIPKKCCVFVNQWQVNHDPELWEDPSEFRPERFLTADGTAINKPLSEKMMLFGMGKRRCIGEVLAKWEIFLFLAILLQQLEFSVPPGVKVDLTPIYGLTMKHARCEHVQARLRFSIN
Chain of Cytochrome P450 2C9 (Homo sapiens) (P11712 whole entry, looked up): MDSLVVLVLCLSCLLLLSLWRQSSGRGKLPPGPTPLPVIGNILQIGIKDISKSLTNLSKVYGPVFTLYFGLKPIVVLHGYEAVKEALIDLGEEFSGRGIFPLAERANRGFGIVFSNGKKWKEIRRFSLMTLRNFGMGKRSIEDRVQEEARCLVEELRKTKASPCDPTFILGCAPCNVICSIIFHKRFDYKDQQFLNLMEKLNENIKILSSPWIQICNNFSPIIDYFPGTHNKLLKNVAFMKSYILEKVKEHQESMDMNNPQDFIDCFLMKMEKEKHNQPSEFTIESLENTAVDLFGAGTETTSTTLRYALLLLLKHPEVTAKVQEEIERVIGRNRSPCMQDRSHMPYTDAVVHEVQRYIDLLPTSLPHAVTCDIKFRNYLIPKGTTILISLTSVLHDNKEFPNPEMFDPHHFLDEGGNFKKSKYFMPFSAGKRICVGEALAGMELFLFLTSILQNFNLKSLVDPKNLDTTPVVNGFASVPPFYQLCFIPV
Chain of Cytochrome P450 2C19 (Homo sapiens) (P33261 whole entry, looked up): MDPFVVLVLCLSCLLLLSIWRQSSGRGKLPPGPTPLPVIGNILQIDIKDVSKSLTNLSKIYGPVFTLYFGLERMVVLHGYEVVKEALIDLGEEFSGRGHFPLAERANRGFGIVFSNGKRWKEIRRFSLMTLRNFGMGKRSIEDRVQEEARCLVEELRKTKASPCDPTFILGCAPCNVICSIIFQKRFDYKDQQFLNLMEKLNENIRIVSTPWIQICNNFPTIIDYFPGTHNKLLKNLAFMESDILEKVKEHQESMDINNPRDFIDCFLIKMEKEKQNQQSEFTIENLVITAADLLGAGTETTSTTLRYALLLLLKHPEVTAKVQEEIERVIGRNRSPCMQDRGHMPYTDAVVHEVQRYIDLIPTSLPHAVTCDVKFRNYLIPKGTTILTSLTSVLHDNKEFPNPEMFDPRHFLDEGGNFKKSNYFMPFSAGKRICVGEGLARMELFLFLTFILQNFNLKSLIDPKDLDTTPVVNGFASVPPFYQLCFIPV
Chain of Cytochrome P450 2D6 (Homo sapiens) (P10635 whole entry, looked up): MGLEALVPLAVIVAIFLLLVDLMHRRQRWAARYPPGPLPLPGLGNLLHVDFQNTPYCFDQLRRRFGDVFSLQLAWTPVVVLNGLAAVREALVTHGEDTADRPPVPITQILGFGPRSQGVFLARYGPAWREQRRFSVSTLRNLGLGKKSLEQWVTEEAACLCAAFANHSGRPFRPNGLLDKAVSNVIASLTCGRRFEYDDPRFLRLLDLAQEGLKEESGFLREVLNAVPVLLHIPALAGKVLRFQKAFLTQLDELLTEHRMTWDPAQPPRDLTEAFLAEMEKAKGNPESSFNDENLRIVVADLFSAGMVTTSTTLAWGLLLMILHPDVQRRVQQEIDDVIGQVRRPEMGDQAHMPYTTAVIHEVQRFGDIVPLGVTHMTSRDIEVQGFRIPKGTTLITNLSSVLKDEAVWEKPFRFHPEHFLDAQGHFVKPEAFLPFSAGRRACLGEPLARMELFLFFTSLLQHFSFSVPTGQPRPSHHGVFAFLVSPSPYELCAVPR
Chain of Thyrotropin-releasing hormone receptor (Homo sapiens) (P34981 whole entry, looked up): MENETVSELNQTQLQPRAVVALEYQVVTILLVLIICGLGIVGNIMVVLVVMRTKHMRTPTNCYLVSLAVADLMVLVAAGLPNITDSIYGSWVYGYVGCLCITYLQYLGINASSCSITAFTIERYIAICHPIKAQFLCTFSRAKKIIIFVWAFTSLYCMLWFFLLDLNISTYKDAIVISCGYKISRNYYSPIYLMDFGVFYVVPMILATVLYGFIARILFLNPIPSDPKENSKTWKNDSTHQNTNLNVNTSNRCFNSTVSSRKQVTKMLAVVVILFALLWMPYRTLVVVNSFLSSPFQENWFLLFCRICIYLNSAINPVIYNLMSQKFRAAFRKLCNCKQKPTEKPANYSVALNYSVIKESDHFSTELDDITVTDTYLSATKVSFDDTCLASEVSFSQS
Chain of Cytochrome P450 3A4 (Homo sapiens) (P08684 whole entry, looked up): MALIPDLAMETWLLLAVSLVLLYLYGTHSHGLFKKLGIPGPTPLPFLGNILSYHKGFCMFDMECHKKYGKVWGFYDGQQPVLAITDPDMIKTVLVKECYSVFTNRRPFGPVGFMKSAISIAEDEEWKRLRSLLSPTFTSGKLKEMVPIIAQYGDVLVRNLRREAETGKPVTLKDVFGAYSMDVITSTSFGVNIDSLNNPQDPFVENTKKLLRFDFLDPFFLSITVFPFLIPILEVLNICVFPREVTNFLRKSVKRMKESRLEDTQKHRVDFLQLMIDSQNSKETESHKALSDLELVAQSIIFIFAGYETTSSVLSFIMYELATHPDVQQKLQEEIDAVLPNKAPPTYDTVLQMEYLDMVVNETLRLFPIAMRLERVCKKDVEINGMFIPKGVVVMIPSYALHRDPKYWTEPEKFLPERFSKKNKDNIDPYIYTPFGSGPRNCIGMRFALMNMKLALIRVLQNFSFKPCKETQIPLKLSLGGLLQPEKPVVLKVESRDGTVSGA
Chain of Nuclear receptor subfamily 1 group I member 2 (Rattus norvegicus) (Q9R1A7 whole entry, looked up): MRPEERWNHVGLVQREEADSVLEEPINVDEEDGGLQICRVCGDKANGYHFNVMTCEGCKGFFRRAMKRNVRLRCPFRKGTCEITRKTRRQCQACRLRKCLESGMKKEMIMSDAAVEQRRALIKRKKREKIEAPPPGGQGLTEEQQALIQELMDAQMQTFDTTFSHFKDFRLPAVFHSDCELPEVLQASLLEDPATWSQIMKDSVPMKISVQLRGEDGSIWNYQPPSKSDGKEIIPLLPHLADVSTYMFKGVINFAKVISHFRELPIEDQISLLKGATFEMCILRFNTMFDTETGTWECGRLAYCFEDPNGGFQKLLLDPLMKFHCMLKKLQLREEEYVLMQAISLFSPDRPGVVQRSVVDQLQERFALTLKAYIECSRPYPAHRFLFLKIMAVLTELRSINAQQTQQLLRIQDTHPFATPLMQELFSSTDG

Take `CO[C@@H]1COCC[C@@H]1N[C@@H]1CC[C@@](C(=O)N2CCc3ncc(C(F)(F)F)cc3C2)(C(C)C)C1`: in [1], the result was inactive. The Potency entry in assay [2], in assay [3], in [4], in assay [5], in assay [6] and in assay [7] was “inactive” in each case. Besides, the Potency result in assay [9], in [10] and in assay [11] was “inactive” throughout. The Potency in [8] is 35.4 µM (active).
For the compound `Nc1ccc(C(=O)Oc2ccccc2)c(O)c1`, in [1], the compound was classed as inactive. In addition, the Potency entry in assay [2], in [3], in assay [4], in [5], in [6] and in assay [7] was “inactive” in each case. Also, the Potency result in assay [13], in assay [14] and in assay [15] was “inactive” throughout. In addition, the max activation in assay [12] was 0.405%. Also, the Potency in [10] was 27.5 µM (active); in assay [11], 11.5 µM (active).
With `CCOc1ccccc1O`, the outcome in [1] was inactive. In addition, the Potency result in assay [2], in assay [3], in assay [4], in [5], in assay [6] and in assay [7] was “inactive” each time. For the same compound, the Potency result in assay [8], in assay [9], in assay [10], in [11], in assay [15] and in assay [16] was “inactive” in each case.
On to `CC(CCl)OC(C)CCl` (centres undefined), for which the compound was called inactive in assay [1]. Besides, the Potency result in assay [2], in [3], in assay [4], in [5], in assay [6] and in assay [7] was “inactive” in each case. Further, the Potency entry in [8], in [9], in assay [10], in assay [11] and in assay [16] was “inactive” throughout.
Consider `SCCOCCOCCS`, for which the outcome in assay [1] was inactive. The Potency entry in [2], in assay [3], in assay [4], in [5], in [6] and in [8] was “inactive” each time. In assay [15], the Potency result is “inactive”. The Potency was 4.86 µM (active) in assay [7]; 10 µM (active) in assay [9]; 35.6 µM (active) in assay [10]; 22.4 µM (active) in assay [11]; 17.8 µM (active) in assay [16].
For the compound `CC(C)NC(=O)c1ccccc1N`, in assay [1], the call was inactive. Further, the Potency result in [2], in assay [3], in assay [4], in assay [5], in assay [6] and in assay [7] was “inactive” each time. Besides, the Potency entry in assay [8], in assay [9] and in assay [10] was “inactive” in each case.
Turning to `O=C(O)c1cccc(C(=O)O)c1C(=O)O`, in assay [1], the result was inactive. Also, the Potency entry in assay [2], in assay [3], in assay [4], in [5], in [6] and in assay [7] was “inactive” throughout. For the same compound, the Potency entry in [10], in assay [11], in assay [15] and in assay [16] was “inactive” in each case. For the same compound, the Potency in assay [8] is 40.3 µM (active); in [9], 71.7 µM (active).
Consider `CCOC(C)OCC`, for which, in assay [1], the outcome was inactive. The Potency entry in assay [2], in assay [3], in [4], in assay [5], in assay [6] and in assay [7] was “inactive” each time. Further, the Potency result in assay [13], in assay [14], in assay [8], in [10], in [11] and in assay [15] was “inactive” in each case. Also, in [16], the Potency entry is “inactive”. Moreover, the max activation in assay [12] is -4.85%. Moreover, the Potency in assay [9] was 69 µM (active).
Regarding `CCOc1ccc2c(c1)C(C)CC(C)(C)N2` (centres undefined), the compound was called inactive in assay [1]. In addition, the Potency result in assay [2], in assay [3], in assay [4], in [5], in [6] and in assay [15] was “inactive” each time. Moreover, the Potency in [7] is 34.4 µM (active); in assay [8] it was 11.2 µM (active); in assay [9] it was 1.26 µM (active); in assay [10], 14.2 µM (active); in assay [11], 35.6 µM (active); in assay [16], 7.96 µM (active).
